Results as given in the supplement of paper PMC6555819.

tested on: PPARa:RXRa (NR concentration 270 nM, RXRa partner concentration 90 nM); assay: PBM binding z-score (relative to random genomic background probes); higher = stronger binding; sequences stand for … in GC…GCGATTGACAGCGTAGAATGAAGG
Procedure, shortened: (§1)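 For binding z-scores, the reference was random background probes on custom Agilent 4×180K protein-binding microarrays. These arrays were incubated 1 h with ligand-free nuclear receptor dimers in PBS pH 7.4, 2% milk, 0.02% Triton X-100, 1 mM DTT, 0.2 mg/mL BSA and 0.4 mg/ml salmon testes DNA. Fluorescence was scanned after antibody detection of each partner (one per run) and regression-normalized.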

| Sequence | PBM binding z-score |
| --- | --- |
| TGTAGTTGGTCAAAGGTCACACACTCGAAATGCG | 6.69 |
| GCGACTGGGGCACCAGCAGGTTACCATAACTTAA | 1.05 |
| CCTATTAGTTGACCATAAGGGCAACCGGAGCTCG | 0.657 |
| CCTACTGGGCCCTCAGGTCATTGATATCAACGTT | 1.5 |
| AACTCTAGGTAAAGTTCAGTGAAAGATCGATAGA | 2.44 |
| TCTATTAGTTGAAGCGCAACCGACGAGTCCGTTT | 0.55 |
| TCTATTAGTTTAAGGGCAACCGACGAGTCCGTTT | 1.33 |
| TAGCCTAGGTCAGATCGGGTCAGTATACGCTATA | 2.8 |
| GCGACTGGGGCATCAGCAGATTACCATAACTTAA | 0.511 |
| TGTCAAAGTTCAAATGTAACGTAAGTATCCACAC | 5.53 |
| ATACCAAGCTGATCGTGAGGTCGTTGATACTAAC | 0.693 |
| CCCAGTAGGTTATGGGGCATTCAGGCAACGGTGA | 2.63 |
| TAGCCGAGGTCAGATCGGGCCAGTATACGCTATA | 4.8 |
| AATACAGGGTCATCGGAGGCCAGAGTACGCACAG | 6.1 |
| CCTTACGGGTCTCGAGGTTATAGCACGACGAGCG | 1.15 |
| CCTGCTAGGTCATAGTCAGCTAATCTACAGTATG | 3.12 |
| GCGGCTAGGTCAACTGATGGTCAGCTAAAGCTCG | 3.56 |
| CGTACAGGGTCAGCTAGGCCAGAGTAGGGACGGC | 4.22 |
| ATCTCAAGGTAACAAGTTCAGTGAAAGAGAGGAC | 1.4 |
| ATCTAAAGGTCGAGGTGAGTATAGAGAAAGGGAA | 4.61 |

| Sequence | PBM binding z-score |
| --- | --- |
| AGACAAAGTTCACTAGGTAACGTAAGATTCAGCT | 4.76 |
| CCTTACGGCTCACTGACAGGTTATAGCATTTGGA | 0.311 |
| CGTCAGAGTTCAAGGTAACGTAACAGAAAGCAGC | 4.54 |
| ATCTCTAGGTAACTAAGTTCAGTGAATGCCGAAC | 1.32 |
| GCGACTGCGGCAAAGCAGGTTACCATAAGGTTGG | 0.0395 |
| GCTGCTAGATCAGGTTGGTCAGCTAACGGGTACG | -1.19 |
| CCTCGGAGTACAGAAGGTCAGAGCTGTCCGCTTT | 2.02 |
| TTACCAAGGTGAAGGTCTTTGATCCCTCTGTAGA | 1.64 |
| TAGCCTAGGACATTCAGGGGCCAGTATAGAAAGC | -0.572 |
| GCGACTGGGGCATTAGCAGGTTACCATAACTTAA | 0.973 |
| ATACCACGGTGATCGTGAGGTCGTTGATACTAAC | 0.958 |
| TCTGCTAGGTCAGTTGGTCAGCTTACGAGCTGCC | 1.29 |
| TCGAGTAGGTTAGTCGGGACATTCAGCCAACATA | 0.291 |
| GCAGACAGGTGAAACGCAGGTAAGTCAGGGTGGC | 0.476 |
| GCAGACAGGTGAAACGCCGGTAACTCAGGGTGGC | 0.601 |
| TCATATAAGTAAATGCTAGGTGAAAGTCCGATCT | 1.3 |
| TCATATAGGTAAAGGTGATAGTCGAACGATATGA | 2.02 |
| CCTTACGGGTCAACGTTATAGCACGGGTGGTACG | 4.99 |
| TAGCCTAGGTCAGATCGGGCCAGTACACGCTATA | 1.82 |
| AGAACGAGGCCACGCTGAGTTGATAGCAGAGTAG | 0.356 |

tested on: PPARg:RXRa (NR concentration 180 nM, RXRa partner concentration 90 nM); assay: as above
Procedure, shortened: as §1

| Sequence | PBM binding z-score |
| --- | --- |
| TGTAGTTGGTCAAAGGTCACACACTCGAAATGCG | 11 |
| GCGACTGGGGCACCAGCAGGTTACCATAACTTAA | 1.55 |
| CCTATTAGTTGACCATAAGGGCAACCGGAGCTCG | 0.421 |
| CCTACTGGGCCCTCAGGTCATTGATATCAACGTT | 0.069 |
| AACTCTAGGTAAAGTTCAGTGAAAGATCGATAGA | 3.7 |
| TCTATTAGTTGAAGCGCAACCGACGAGTCCGTTT | -0.192 |
| TCTATTAGTTTAAGGGCAACCGACGAGTCCGTTT | 0.0687 |
| TAGCCTAGGTCAGATCGGGTCAGTATACGCTATA | 1.19 |
| GCGACTGGGGCATCAGCAGATTACCATAACTTAA | 1.02 |
| TGTCAAAGTTCAAATGTAACGTAAGTATCCACAC | 8.25 |
| ATACCAAGCTGATCGTGAGGTCGTTGATACTAAC | 0.178 |
| CCCAGTAGGTTATGGGGCATTCAGGCAACGGTGA | 5.2 |
| TAGCCGAGGTCAGATCGGGCCAGTATACGCTATA | 3.14 |
| AATACAGGGTCATCGGAGGCCAGAGTACGCACAG | 6.72 |
| CCTTACGGGTCTCGAGGTTATAGCACGACGAGCG | 0.785 |
| CCTGCTAGGTCATAGTCAGCTAATCTACAGTATG | 1.77 |
| GCGGCTAGGTCAACTGATGGTCAGCTAAAGCTCG | 2.23 |
| CGTACAGGGTCAGCTAGGCCAGAGTAGGGACGGC | 3.14 |
| ATCTCAAGGTAACAAGTTCAGTGAAAGAGAGGAC | 0.619 |
| ATCTAAAGGTCGAGGTGAGTATAGAGAAAGGGAA | 3.83 |

| Sequence | PBM binding z-score |
| --- | --- |
| AGACAAAGTTCACTAGGTAACGTAAGATTCAGCT | 6 |
| CCTTACGGCTCACTGACAGGTTATAGCATTTGGA | 0.426 |
| CGTCAGAGTTCAAGGTAACGTAACAGAAAGCAGC | 2.92 |
| ATCTCTAGGTAACTAAGTTCAGTGAATGCCGAAC | 0.573 |
| GCGACTGCGGCAAAGCAGGTTACCATAAGGTTGG | 0.3 |
| GCTGCTAGATCAGGTTGGTCAGCTAACGGGTACG | -0.285 |
| CCTCGGAGTACAGAAGGTCAGAGCTGTCCGCTTT | -0.0233 |
| TTACCAAGGTGAAGGTCTTTGATCCCTCTGTAGA | 1.37 |
| TAGCCTAGGACATTCAGGGGCCAGTATAGAAAGC | 0.256 |
| GCGACTGGGGCATTAGCAGGTTACCATAACTTAA | 0.712 |
| ATACCACGGTGATCGTGAGGTCGTTGATACTAAC | 0.3 |
| TCTGCTAGGTCAGTTGGTCAGCTTACGAGCTGCC | 0.177 |
| TCGAGTAGGTTAGTCGGGACATTCAGCCAACATA | 0.156 |
| GCAGACAGGTGAAACGCAGGTAAGTCAGGGTGGC | 0.369 |
| GCAGACAGGTGAAACGCCGGTAACTCAGGGTGGC | 0.303 |
| TCATATAAGTAAATGCTAGGTGAAAGTCCGATCT | 0.711 |
| TCATATAGGTAAAGGTGATAGTCGAACGATATGA | 2.72 |
| CCTTACGGGTCAACGTTATAGCACGGGTGGTACG | 4.45 |
| TAGCCTAGGTCAGATCGGGCCAGTACACGCTATA | 0.74 |
| AGAACGAGGCCACGCTGAGTTGATAGCAGAGTAG | 0.903 |
